# Results filed as inconclusive are left out. The source made the active and inactive calls. The calls were made as follows, unless noted: active = hit-call score of the fitted dose curve at least 0.9, where 1 is the maximum; inconclusive = response in the unintended direction; inactive = score below 0.9.
# How the values were obtained:
# [1] = biological target: Thyroid hormone receptor alpha (Rattus norvegicus) + Thyroid hormone receptor beta (Rattus norvegicus) (UniProt P18113+P63059); experiment: TOX21_TR_LUC_GH3_Antagonist_Followup: Tox21 GH3 Thyroid Hormone Receptor Antagonism Luciferase Follow-Up Assay (AID 2283942)
# In short: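 Rat pituitary GH3 cells with a TRα/TRβ-driven luciferase reporter, 5 h attachment, then 15 concentrations (92 uM to 5nM final) plus 1.0 nM T3 agonist, 24 h at 37C/5% CO2. ONE-Glo luminescence; signal change fitted against DMSO baseline.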
# [2] = biological target: THRA (gene 7067) (UniProt P10827); experiment: TOX21_TRA_COA_Antagonist_Followup_ratio: Tox21 Thyroid Hormone Receptor alpha Antagonism through Coactivator Recruitment Follow-Up Assay, Ratio (AID 2283953)
# In short: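 520:495 nm emission ratio (excitation 340 nm) reports fluorescein-SRC-2 peptide recruitment to GST-TRα LBD by TR-FRET with Tb anti-GST antibody. Values were normalized to DMSO (0%) and T3 control wells (100%); loss of signal indicated antagonism.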
# [3] = biological target: THRB (gene 7068) (UniProt P10828); experiment: TOX21_TRB_BLA_Antagonist_Followup_ratio: Tox21 Thyroid Hormone Receptor beta Antagonism Beta-lactamase (BLA) Follow-Up Assay, Ratio (AID 2283958)
# Text: The GeneBLAzer TRb-UAS-bla HEK293T assay kit for human TRb (ThermoFisherScientific Catalog No. K1684) was used as a secondary assay for specificity (TRb-bla).This assay contained the ligand-binding domain (LBD) of the human TRb fused to the DNA-binding domain of GAL4 stably integrated in the GeneBLAzer UAS-bla HEK293Tcell line. The reporter gene, b-lactamase, is under the transcriptional control of a UAS that binds the GAL4 DNA-binding domain. A cell viability assay was run in parallel for these cells as well using the CellTiter-Glo viability assay kit.TOX21_TRB_BLA_Antagonist_Followup_ratio is an assay readout measuring reporter gene via receptor activity and designed using inducible reporter (beta lactamase induction) detected with GAL4 b-lactamase reporter gene. The signal is derived from the ratio of cleaved (ch2) to uncleaved (ch1) reporter gene substrate used as the measure of target activity.Data from the assay component TOX21_TRB_BLA_Antagonist_Followup_ratio was analyzed into 1 assay endpoint. This assay endpoint, TOX21_TRB_BLA_Antagonist_Followup_ratio, was analyzed in the positive analysis fitting direction relative to DMSO as the negative control and baseline of activity. Using a type of inducible reporter, loss-of-signal activity can be used to understand changes in the reporter gene as they relate to the gene THRB. […]
# [4] = biological target: PGR (gene 5241) (UniProt P06401); experiment: TOX21_PR_BLA_Followup_Antagonist_ratio: Tox21 HEK293 Progesterone Receptor (PR) Antagonism Beta-lactamase Follow-Up Assay, Ratio (AID 2283934)
# In short: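 HEK293T PR-UAS-bla, 2% CS-FBS; 6 hr plating, then cpd + R5020 (1 nM final), 16 hr 37C/5% CO2. B/G FRET substrate 2 h RT. Ratio ch2/ch1 vs DMSO; CellTiter-Glo viability multiplexed, autofluorescence checked.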
# [5] = TOX21_PR_BLA_Followup_Agonist_viability: Viability Assessment in the Tox21 HEK293 Progesterone Receptor (PR) Agonism Beta-lactamase Follow-Up Assay (AID 2283935);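 also: cells exposed to compound for 16 hr at 37 °C; signal loss means lower viability so actives are cytotoxic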
# Protocol: TOX21_PR_BLA_Followup is a secondary assay for specificity for the TOX21_PR_BLA_Agonist assay. To differentiate true PR agonists from cytotoxic substances, this follow up assay is multiplexed with a cell viability assay. The compounds were also tested for auto fluorescence that may interfere with the biological target readout resulting in potential false positives and/or negatives. To identify the compounds that stimulate PR signaling, a PR-UAS-bla GripTite cell line i.e. PR-UAS-bla HEK293T (Invitrogen, Carlsbad, CA, USA) containing a beta-lactamase reporter gene under the control of an UAS response element was used to screen Tox21 10K compound library. The cytotoxicity of the Tox21 compound library against the PR-bla cell line was tested in parallel by measuring the cell viability using CellTiter-Glo assay in the same wells. TOX21_PR_BLA_Followup_Agonist_viability is a component of the TOX21_PR_BLA_Followup_Agonist assay. This component measures cell viability using the CellTiter-Glo Luciferase-coupled ATP quantitation.TOX21_PR_BLA_Followup_Agonist_viability used a type of viability reporter where loss-of-signal activity can be used to understand changes in the cell viability. Furthermore, this assay endpoint can be referred to as a secondary readout, because this assay has produced multiple assay endpoints where this one serves a viability function. […]
# Assay Protocol: PR-UAS-bla HEK293T cells were dispensed at 3,000 cells/5 uL of assay medium containing 2% charcoal stripped FBS per well into black wall/clear-bottom 1536-well plates using a Multidrop Combi (ThermoFisher Scientific, Waltham, MA) dispenser. […] Then 1 uL of LiveBLAzer B/G FRET substrate was added using a Flying Reagent Dispenser (FRD, Aurora Discovery, San Diego, CA), the plates were incubated at room temperature for 2 hours, and fluorescence intensity was measured by an Envision plate reader (PerkinElmer, Shelton, CT). For cell viability readout that measures cytotoxicity, 4 uL/well of CellTiter-Glo reagent was added into the assay plates using a FRD. […]
# [6] = TOX21_PR_BLA_Followup_Antagonist_viability: Viability Assessment in the Tox21 HEK293 Progesterone Receptor (PR) Antagonism Beta-lactamase Follow-Up Assay (AID 2283936);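 also: hits lower the luminescence signal meaning cytotoxicity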
# In short: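 PR-UAS-bla HEK293T cells (3,000/well, 2% charcoal-stripped FBS) given compound plus R5020 agonist, 16 h at 37C. CellTiter-Glo added after bla read, 30 min at room temperature; luminescence loss indicates cytotoxicity.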
# [7] = biological target: PGR (gene 5241) (UniProt P06401); experiment: TOX21_PR_LUC_Followup_Antagonist: Tox21 HEK293 Progesterone Receptor (PR) Antagonism Luciferase Follow-Up Assay (AID 2283938);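 also: curve fitted upward as signal gain over DMSO baseline despite antagonist label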
# In short: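 Luciferase reporter in HEK293-PR-A-luc cells: 16 h compound treatment at 37C, ONE-Glo luminescence detection, DMSO as negative control and baseline.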
# [8] = TOX21_PR_LUC_Followup_Agonist_viability: Viability Assessment in the Tox21 HEK293 Progesterone Receptor (PR) Agonism Luciferase Follow-Up Assay (AID 2283941);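 also: loss of signal means cytotoxicity so actives lower viability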
# In short: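 Cells were kept 5 days in charcoal-stripped serum medium before plating HEK293-PR-A-luc at 3,000 cells/well. After 5 h they received DMSO-dissolved compound and incubated 16 h at 37C. Viability was taken from CellTiter-Glo ATP luminescence.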
# [9] = biological target: PGR (gene 5241) (UniProt P06401); experiment: TOX21_PR_LUC_Followup_Agonist: Tox21 HEK293 Progesterone Receptor (PR) Agonism Luciferase Follow-Up Assay (AID 2283937; active = hit-call score of the fitted dose curve at least 0.9, where 1 is the maximum; inactive = score below 0.9)
# In short: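 Cells: HEK293-PR-A-luc, 3,000/well, 10% charcoal-stripped FBS assay medium. Compound added after 5 h; 16 h, 37C, 0% CO2. ONE-Glo luciferase, luminescence. Positive fit vs DMSO.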
# [10] = TOX21_PR_LUC_Followup_Antagonist_viability: Viability Assessment in the Tox21 HEK293 Progesterone Receptor (PR) Antagonism Luciferase Follow-Up Assay (AID 2283940)
# In short: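 Multiplexed viability counter-screen: after 5 days in charcoal-stripped-FBS medium, HEK293-PR-A-luc cells are plated, pinned with DMSO-dissolved compounds for 16 h at 37C, and ATP content is quantified luminescently via CellTiter-Glo.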
# Chain of PGR (gene 5241) (P06401 whole entry, looked up): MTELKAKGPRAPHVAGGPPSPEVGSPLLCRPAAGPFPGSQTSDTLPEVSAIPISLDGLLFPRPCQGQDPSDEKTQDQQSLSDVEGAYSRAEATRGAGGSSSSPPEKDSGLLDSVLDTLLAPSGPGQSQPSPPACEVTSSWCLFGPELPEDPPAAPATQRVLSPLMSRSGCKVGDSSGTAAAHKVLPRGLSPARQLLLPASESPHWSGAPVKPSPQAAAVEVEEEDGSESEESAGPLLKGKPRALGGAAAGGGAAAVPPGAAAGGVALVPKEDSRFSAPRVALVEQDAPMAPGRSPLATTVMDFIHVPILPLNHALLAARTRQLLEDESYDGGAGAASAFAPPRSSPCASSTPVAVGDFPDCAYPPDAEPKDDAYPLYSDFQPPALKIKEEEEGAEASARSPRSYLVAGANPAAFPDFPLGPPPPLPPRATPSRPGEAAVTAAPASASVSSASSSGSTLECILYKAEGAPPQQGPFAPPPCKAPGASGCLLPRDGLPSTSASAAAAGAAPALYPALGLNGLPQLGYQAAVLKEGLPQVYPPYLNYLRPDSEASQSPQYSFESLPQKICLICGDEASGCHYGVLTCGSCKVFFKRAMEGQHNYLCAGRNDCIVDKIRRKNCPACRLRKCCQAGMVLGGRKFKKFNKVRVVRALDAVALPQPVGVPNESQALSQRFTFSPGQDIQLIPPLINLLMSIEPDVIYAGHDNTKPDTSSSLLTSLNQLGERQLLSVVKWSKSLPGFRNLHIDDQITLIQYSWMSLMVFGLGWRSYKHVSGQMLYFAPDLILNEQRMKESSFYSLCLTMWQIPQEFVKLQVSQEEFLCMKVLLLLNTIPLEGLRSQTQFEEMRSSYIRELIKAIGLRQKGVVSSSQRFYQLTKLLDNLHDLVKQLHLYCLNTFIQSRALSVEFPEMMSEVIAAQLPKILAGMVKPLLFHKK
# Chain of THRA (gene 7067) (P10827 whole entry, looked up, the tested form may be a part): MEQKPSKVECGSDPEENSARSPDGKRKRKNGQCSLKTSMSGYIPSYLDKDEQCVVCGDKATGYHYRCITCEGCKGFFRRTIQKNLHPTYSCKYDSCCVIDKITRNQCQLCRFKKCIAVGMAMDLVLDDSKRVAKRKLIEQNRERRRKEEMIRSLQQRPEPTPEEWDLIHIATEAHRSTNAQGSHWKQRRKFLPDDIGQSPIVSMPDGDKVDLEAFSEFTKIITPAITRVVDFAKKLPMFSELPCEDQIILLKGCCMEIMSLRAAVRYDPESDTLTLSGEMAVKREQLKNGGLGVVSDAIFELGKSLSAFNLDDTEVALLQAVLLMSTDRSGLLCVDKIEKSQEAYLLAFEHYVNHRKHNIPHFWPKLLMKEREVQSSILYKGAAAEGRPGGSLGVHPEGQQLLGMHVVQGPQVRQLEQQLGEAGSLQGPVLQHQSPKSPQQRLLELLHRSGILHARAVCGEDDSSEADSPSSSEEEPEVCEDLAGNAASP
# Chain of THRB (gene 7068) (P10828 whole entry, looked up, the tested form may be a part): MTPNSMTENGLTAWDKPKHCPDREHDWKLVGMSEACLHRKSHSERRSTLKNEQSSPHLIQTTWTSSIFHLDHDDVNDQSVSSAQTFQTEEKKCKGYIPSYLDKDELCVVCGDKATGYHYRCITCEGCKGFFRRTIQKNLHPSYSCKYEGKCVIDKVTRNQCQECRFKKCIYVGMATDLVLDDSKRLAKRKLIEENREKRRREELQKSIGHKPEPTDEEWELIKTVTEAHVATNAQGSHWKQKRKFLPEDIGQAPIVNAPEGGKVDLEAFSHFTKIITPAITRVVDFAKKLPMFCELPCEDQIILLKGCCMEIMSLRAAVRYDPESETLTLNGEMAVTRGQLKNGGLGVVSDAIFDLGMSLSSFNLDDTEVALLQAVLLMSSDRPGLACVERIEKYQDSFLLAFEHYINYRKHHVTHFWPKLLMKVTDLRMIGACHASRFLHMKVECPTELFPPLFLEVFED
structure (smiles),measurement,setting,value
CO/N=C(/C1=NOCCO1)c1ccccc1Oc1ncnc(Oc2ccccc2Cl)c1F,AC50,[1],16.5 µM (active)
same,outcome,[2],inactive
same,AC50,[3],54.6 µM (active)
CCN(CC)C(=O)C(C)Oc1cccc2ccccc12 (stereo unspecified),AC50,[4],28.4 µM (active)
same,outcome,[5],inactive
same,outcome,[6],inactive
same,outcome,[7],inactive
same,outcome,[8],inactive
CC1(C)CCC(=Cc2ccc(Cl)cc2)C1(O)Cn1cncn1 (stereo unspecified),outcome,[4],inactive
same,outcome,[5],inactive
same,outcome,[6],inactive
same,outcome,[9],inactive
same,outcome,[7],inactive
same,outcome,[10],inactive
same,outcome,[8],inactive
N#Cc1c[nH]cc1-c1cccc2c1OC(F)(F)O2,AC50,[4],2.42 µM (active)
same,outcome,[5],inactive
same,outcome,[6],inactive
same,AC50,[7],7.11 µM (active)
same,outcome,[10],inactive
same,outcome,[8],inactive

# — PubChem BioAssay (EPA / NIEHS)
